This is an account of results in PubChem BioAssay AID624138 (Broad Institute, 2012).

Out of some 17,000 compounds screened, about 35 (0.2%) were called active. The sample holds actives, similar compounds and a random draw of the others, so the mix is not that of the screen.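 The calls were made as follows: active = compounds whose four printed spots each show fluorescence over background unusually high for their array block, chance value under 7%; inactive = the rest.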

In this test the target is Signal transducer and activator of transcription 3 (Homo sapiens) (UniProt P40763). The test is described as follows: small molecules binding His-tagged STAT3 – biochemical, small molecule microarray, single point, set 2, primary screen (AID 624138). The conditions noted are these: anti-His fluorescence.
Chain of Signal transducer and activator of transcription 3 (Homo sapiens) (P40763 whole entry, looked up): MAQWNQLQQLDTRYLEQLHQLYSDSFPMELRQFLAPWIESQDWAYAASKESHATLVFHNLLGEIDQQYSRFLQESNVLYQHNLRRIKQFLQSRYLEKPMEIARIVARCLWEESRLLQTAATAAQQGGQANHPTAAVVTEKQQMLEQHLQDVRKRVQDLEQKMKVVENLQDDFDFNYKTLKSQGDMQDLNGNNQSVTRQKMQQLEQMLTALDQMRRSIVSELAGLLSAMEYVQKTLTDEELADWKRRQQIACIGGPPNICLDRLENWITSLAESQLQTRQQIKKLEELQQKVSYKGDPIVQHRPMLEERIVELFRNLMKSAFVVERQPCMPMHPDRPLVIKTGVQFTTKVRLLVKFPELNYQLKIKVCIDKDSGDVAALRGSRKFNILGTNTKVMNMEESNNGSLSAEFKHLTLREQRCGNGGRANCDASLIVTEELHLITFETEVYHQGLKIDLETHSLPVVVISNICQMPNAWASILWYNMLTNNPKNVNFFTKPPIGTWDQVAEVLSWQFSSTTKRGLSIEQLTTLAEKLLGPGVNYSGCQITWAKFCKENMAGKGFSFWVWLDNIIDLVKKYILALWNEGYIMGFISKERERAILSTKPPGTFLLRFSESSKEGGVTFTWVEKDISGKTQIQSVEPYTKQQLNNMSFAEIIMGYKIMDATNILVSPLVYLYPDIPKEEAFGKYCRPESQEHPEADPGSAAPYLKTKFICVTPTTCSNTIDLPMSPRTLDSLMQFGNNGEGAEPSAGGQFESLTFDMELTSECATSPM
For `Cc1noc(C)c1NC(=O)Nc1ccc2c(c1)C(=O)N([C@@H](C)CO)C[C@H](C)[C@H](CN(C)Cc1ccc(C(=O)O)cc1)OCCCC[C@@H](C)O2`, the call was inactive.
Regarding `C[C@H](CO)N1C[C@H](C)[C@H](CN(C)Cc2ccncc2)Oc2ccc(N(C)C)cc2C1=O`, the result was inactive.
With `C[C@H]1CN([C@@H](C)CO)C(=O)c2cc(NC(=O)Cn3cnnn3)ccc2O[C@@H]1CN(C)CC1CCCCC1`, the call was inactive.
As for `C[C@H]1CN([C@@H](C)CO)C(=O)Cc2cc(NC(=O)Nc3ccccc3)ccc2O[C@H]1CN(C)Cc1ccncc1`, the compound was classed as inactive.
As for `Cc1cc(O)c2c(c1)C(=O)OC2c1c(O)cccc1O` (stereo not given), the compound was classed as inactive.
As to `CO[C@H]1O[C@H](CO)[C@@H](OC(=O)Nc2ccccc2-c2ccccc2)[C@H](OC(=O)Nc2ccccc2)[C@H]1OC(=O)Nc1ccccc1`, the compound was classed as inactive.
Take `CC(=O)n1cc([C@@H]2C=C(C(=O)N3CCN(Cc4ccc5c(c4)OCO5)CC3)O[C@H](OCc3ccc(CO)cc3)C2)c2ccccc21`: the compound was classed as inactive.
On to `Cc1noc(C)c1S(=O)(=O)Nc1ccc2c(c1)C(=O)N([C@@H](C)CO)C[C@@H](C)[C@H](CN(C)C(=O)NC(C)C)OCCCC[C@@H](C)O2`, for which the compound was called inactive.
`Cc1noc(C)c1NC(=O)Nc1ccc2c(c1)C(=O)N([C@@H](C)CO)C[C@H](C)[C@H](CN(C)S(=O)(=O)c1cn(C)cn1)OCCCC[C@@H](C)O2`: the compound was called inactive.
With `C[C@@H]1CN([C@H](C)CO)C(=O)c2cccc(NS(=O)(=O)c3cccs3)c2O[C@@H]1CN(C)C(=O)Nc1cccc2ccccc12`, the compound was classed as inactive.
Consider `CC(C)NC(=O)Nc1ccc2c(c1)C(=O)N([C@@H](C)CO)C[C@@H](C)[C@H](CN(C)S(=O)(=O)c1ccccc1)OCCCC[C@@H](C)O2`, for which the outcome was inactive.
On to `CC(=O)Nc1ccc(NC(=O)CC2C(=O)Nc3ccccc3N2C(C)=O)cc1` (stereo not given), for which the result was inactive.
Regarding `COc1ccc2c(c1)C(=O)CC(c1ccccc1)O2` (stereo not given), the call was inactive.
`Cc1ccc2[nH]c(C)c(CCNC(=O)Nc3ccc(Cl)cc3)c2c1`: the result was inactive.
Take `C[C@@H]1CN([C@H](C)CO)C(=O)c2cccc(NC(=O)C3CCOCC3)c2O[C@H]1CN(C)S(=O)(=O)c1ccc(Cl)cc1`: the outcome was inactive.
For `COc1ccc(S(=O)(=O)Nc2ccc3c(c2)CC(=O)N([C@H](C)CO)C[C@H](C)[C@H](CN(C)CC2CC2)O3)cc1`, the call was inactive.
For the compound `Cc1noc(C)c1S(=O)(=O)N(C)C[C@H]1Oc2c(NC(=O)c3cnccn3)cccc2C(=O)N([C@H](C)CO)C[C@H]1C`, the outcome was inactive.
With `C/C(=C/CC[C@@H](CO)[C@H]1CC[C@@]2(C)[C@@H]3CC[C@H]4C(C)(C)[C@@H](O[C@@H]5O[C@H](CO)[C@@H](O)[C@H](O)[C@H]5O)C[C@H](O)[C@@]45C[C@@]35CC[C@]12C)CO`, the outcome was inactive.
With `O=C(C1=C[C@@H](c2ccccc2)C[C@@H](OCCCCO)O1)N1CCN(Cc2ccccc2)CC1` the entry was “inactive”; with `C=C1C[C@@H]2COC(=O)[C@]2(Cc2ccc3ccccc3c2)C1`, “inactive”.
With `O=C(OC1OC(CO)C(O)C(O)C1O)c1c(O)cc(O)cc1/C=C/c1ccccc1` (stereo not given), the call was inactive.
Consider `COc1ccc(CN(C)C[C@@H]2Oc3ccc(NC(=O)Nc4ccc(OC)cc4)cc3CC(=O)N([C@H](C)CO)C[C@H]2C)cc1`, for which the call was inactive.
In the case of `C[C@@H]1CCCCO[C@H](CN(C)C(=O)CCCN(C)C)[C@H](C)CN([C@@H](C)CO)C(=O)c2cc(NS(=O)(=O)c3ccccc3)ccc2O1`, the compound was called inactive.
For `C[C@@H]1CCCCO[C@@H](CN(C)C(=O)CCCN(C)C)[C@@H](C)CN([C@H](C)CO)C(=O)c2cc(NC(=O)CCCN(C)C)ccc2O1`, the call was inactive.
Take `CNC[C@H]1Oc2ccc(NC(=O)CCC(F)(F)F)cc2C(=O)N([C@@H](C)CO)C[C@H]1C`: the compound was called inactive.
For `CCCCCc1ccc(/C=C/C(=O)Nc2ccccc2C(=O)O)cc1`, the compound was called inactive.
Turning to `CC(Sc1nc2ccccc2[nH]1)c1nc2ccccc2[nH]1` (stereo not given), the call was inactive.
In the case of `C[C@H]1CCCCO[C@H](CN(C)C)[C@@H](C)CN([C@@H](C)CO)C(=O)c2cc(NC(=O)CCCN(C)C)ccc2O1`, the compound was called inactive.
As to `COC(=O)CSc1nnc(-c2ccc(Cl)cc2)n1-c1ccc(Br)cc1`, the result was inactive.
Under `C[C@@H]1CN([C@H](C)CO)C(=O)Cc2cc(NC(=O)C3CC3)ccc2O[C@H]1CN(C)Cc1ccc(Cl)c(Cl)c1` stands “inactive”; under `COc1ccc(NC(=O)CN(C)S(=O)(=O)c2ccccc2)cc1OC`, “inactive”.
For `C#CCN1C(Cc2ccccc2)C(=O)O[C@H](C2CCCCC2)[C@@H]1/C=C/C1CC1` (stereo not given in full), the compound was called inactive.
For `C[C@@H]1CN([C@H](C)CO)C(=O)Cc2cc(N(C)C)ccc2O[C@@H]1CN(C)Cc1ccccc1`, the compound was classed as inactive.
Consider `C[C@H]1CN([C@@H](C)CO)C(=O)c2cccc(NC(=O)C3CCOCC3)c2O[C@@H]1CN(C)C`, for which the compound was classed as inactive.
On to `CC1(C)CC(=O)c2ccc(O)cc2O1`, for which the call was inactive.
Consider `C[C@@H]1CN([C@@H](C)CO)C(=O)CCCn2cc(nn2)CO[C@H]1CN(C)C(=O)Nc1ccc(N2CCCCC2)cc1`, for which the call was inactive.
Regarding `Cc1noc(C)c1S(=O)(=O)N(C)C[C@H]1Oc2ccc(NC(=O)Cc3ccccc3)cc2CC(=O)N([C@@H](C)CO)C[C@H]1C`, the outcome was inactive.
For the compound `COc1ccccc1NC(=O)CNC(=O)c1ccc(C)cc1`, the compound was called inactive.
In the case of `CC(C)NC(=O)Nc1ccc2c(c1)C(=O)N([C@H](C)CO)C[C@H](C)[C@@H](CN(C)C)OCCCC[C@H](C)O2`, the result was inactive.
On to `CCn1c(SCC(=O)Nc2sc3c(c2C#N)CCCC3)nnc1-c1ccccc1O`, for which the call was inactive.
